This assay has as its target Chromo domain-containing protein 1 (Saccharomyces cerevisiae (strain ATCC 204508 / S288c) (Baker's yeast)) (UniProt P32657). The assay can be described thus: ScCHD-1 Enzyme Inhibition Assay. It counts as functional. Further details: scale not given: in the data most compounds retested in dose-response had high values. The note with it: 30 µM.
Chromo domain-containing protein 1 (Saccharomyces cerevisiae (strain ATCC 204508 / S288c) (Baker's yeast)), sequence (P32657 whole entry, the tested form may be a part): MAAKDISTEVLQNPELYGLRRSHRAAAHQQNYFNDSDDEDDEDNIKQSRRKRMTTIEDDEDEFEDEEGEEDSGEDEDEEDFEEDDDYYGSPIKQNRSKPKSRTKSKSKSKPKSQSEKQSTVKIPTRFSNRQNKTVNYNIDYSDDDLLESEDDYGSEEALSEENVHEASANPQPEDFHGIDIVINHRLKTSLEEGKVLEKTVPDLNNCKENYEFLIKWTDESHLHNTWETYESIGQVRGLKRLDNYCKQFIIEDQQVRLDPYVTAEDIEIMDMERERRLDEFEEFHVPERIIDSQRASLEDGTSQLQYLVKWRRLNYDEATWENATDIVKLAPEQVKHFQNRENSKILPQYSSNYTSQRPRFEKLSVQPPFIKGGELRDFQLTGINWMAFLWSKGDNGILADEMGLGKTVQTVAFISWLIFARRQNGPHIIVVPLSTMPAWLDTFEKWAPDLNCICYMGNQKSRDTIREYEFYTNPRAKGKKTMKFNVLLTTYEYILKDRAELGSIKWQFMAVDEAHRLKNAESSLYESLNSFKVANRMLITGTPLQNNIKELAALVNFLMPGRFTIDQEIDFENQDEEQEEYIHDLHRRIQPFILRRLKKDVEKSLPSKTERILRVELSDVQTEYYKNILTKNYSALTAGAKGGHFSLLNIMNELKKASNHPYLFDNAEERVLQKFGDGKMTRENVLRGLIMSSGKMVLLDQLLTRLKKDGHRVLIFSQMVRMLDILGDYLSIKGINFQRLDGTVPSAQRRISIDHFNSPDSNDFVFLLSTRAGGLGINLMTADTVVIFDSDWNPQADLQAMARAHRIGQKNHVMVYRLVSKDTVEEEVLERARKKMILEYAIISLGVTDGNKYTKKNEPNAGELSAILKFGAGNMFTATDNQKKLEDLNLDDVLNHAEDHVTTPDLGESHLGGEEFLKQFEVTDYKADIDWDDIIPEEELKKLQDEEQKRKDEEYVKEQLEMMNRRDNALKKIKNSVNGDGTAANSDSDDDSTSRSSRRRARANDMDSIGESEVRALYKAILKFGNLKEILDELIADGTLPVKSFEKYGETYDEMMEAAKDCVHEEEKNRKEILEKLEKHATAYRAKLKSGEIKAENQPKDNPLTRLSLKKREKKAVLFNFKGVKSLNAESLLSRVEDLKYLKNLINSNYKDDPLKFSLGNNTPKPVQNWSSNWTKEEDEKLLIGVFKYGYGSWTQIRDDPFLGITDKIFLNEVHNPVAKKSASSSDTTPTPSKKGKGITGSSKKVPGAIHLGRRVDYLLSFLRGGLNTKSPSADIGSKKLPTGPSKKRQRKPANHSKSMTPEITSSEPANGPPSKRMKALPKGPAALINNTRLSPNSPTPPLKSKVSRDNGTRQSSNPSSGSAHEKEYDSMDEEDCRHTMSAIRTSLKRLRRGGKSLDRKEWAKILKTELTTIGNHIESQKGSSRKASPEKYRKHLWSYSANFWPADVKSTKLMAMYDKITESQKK
Turning to `CC(c1ccco1)N(C)Cc1nc2c(cnn2C)c(=O)[nH]1` (stereo not given), the Percent Effect is -9.16%.
`CCn1nc(C)c2nnn(CC(=O)Nc3cccc(Cl)c3)c(=O)c21`: the Percent Effect was -7%.
As for `CCCC(=O)NCc1cc(Br)c(OC)c(OC)c1`, the Percent Effect is -8.52%.
Next, `CC(=O)N(C)CC(=O)Nc1cccc(N2CCN(CC3CC3)CC2)c1`: 0.0532%; `CS(=O)(=O)N1CC[C@H]2[C@H](C[C@@H](Cn3cncn3)N2CC2CC2)C1`: -0.097%.
`COc1ccnc(N2CCN(C(=O)CN3CCCC3=O)CC2)n1`: the Percent Effect is -11.5%.
In the case of `Cc1cc(C)n(CC2CCCCN2Cc2cscn2)n1` (stereo not given), the Percent Effect was -10.8%.
As to `O=C(CC1CCCC1)N1CCCC(c2n[nH]c3nccnc23)C1` (stereo not given), the Percent Effect was -9.36%.
As for `CCc1ccc(CN2CC[C@H]3C[C@H](c4nnc(C)[nH]4)O[C@@H]3C2)o1`, the Percent Effect was -3.68%.
For `CN(C)CCNC(=O)c1cc(-c2cnc(N3CCCC3)nc2)cn1C`, the Percent Effect was -10.7%.
As for `Cc1cnn(CCNCc2ccccc2C#N)c1`, the Percent Effect was determined as 1.22%.
Next, `Cc1ccc(CN2CCC3(C2)C(=O)N(CC(C)C)c2ccccc23)s1` (stereo not given): -7.96%; `NC(=O)Nc1cccc(Oc2ccccn2)c1`: -0.275%; `CC(CNC(=O)Nc1cn[nH]c1)N1CCc2ccccc2C1` (stereo not given): -18%.
Turning to `O=C(CCc1ccc(Br)cc1F)NS(=O)(=O)c1ccc2c(c1)OCCO2`, the Percent Effect is -2.67%.
With `CC(NC(N)=O)C(=O)N1CCCN(Cc2nccn2C(C)C)CC1` (stereo not given), the Percent Effect was -3.12%.
Next, `CN1Cc2c(C(=O)Nc3cccnc3)ncn2-c2ccccc2S1(=O)=O`: 0.964%.
For `CN(C(=O)NCCCN1CCCC1)C1CCN(c2ccccc2)C1=O` (stereo not given), the Percent Effect was -10.3%.
Next, `CCSCCC(=O)Nc1ncn(Cc2cccnc2)n1`: -5.58%; `CNC(=O)[C@@]12CCO[C@@H]1CCN(S(=O)(=O)c1cccc(C)c1)C2`: -1.83%.
